According to PubChem BioAssay AID485346 (Sanford-Burnham Center for Chemical Genomics, 2010):
About 10,000 (3%) of roughly 330,000 compounds were called active.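 The calls were made as follows: active = inhibition of at least 50% at 8 µM in the primary screen; inactive = the rest.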 Only a selection was taken, and actives are over-represented in it overall.

Each compound was assayed against Protein Mdm4 (Homo sapiens) + E3 ubiquitin-protein ligase Mdm2 (Homo sapiens) (UniProt O15151+Q00987) (assay: disruptors of Mdm2/MdmX RING complex – cell-based, luminescence, split luciferase, SaOS-2, uHTS, primary screen (AID 485346)). Conditions: SaOS-2 split-luciferase Mdm2/MdmX complementation, at 8 µM, hits give high values.
Sequence of Protein Mdm4 (Homo sapiens) + E3 ubiquitin-protein ligase Mdm2 (Homo sapiens) (O15151 whole entry, looked up): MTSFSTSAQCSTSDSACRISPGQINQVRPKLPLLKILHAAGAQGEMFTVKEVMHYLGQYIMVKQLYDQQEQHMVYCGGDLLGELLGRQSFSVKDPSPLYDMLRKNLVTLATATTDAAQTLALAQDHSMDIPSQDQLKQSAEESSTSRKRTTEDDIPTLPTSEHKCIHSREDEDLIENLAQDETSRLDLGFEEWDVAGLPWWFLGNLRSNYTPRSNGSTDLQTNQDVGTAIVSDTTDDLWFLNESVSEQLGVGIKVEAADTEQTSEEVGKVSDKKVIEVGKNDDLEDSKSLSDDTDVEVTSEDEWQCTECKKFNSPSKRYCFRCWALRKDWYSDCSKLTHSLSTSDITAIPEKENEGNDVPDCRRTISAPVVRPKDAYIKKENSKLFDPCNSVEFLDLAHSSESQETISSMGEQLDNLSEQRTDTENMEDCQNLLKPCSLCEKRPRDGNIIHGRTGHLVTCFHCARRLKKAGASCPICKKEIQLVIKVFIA
Sequence of Protein Mdm4 (Homo sapiens) + E3 ubiquitin-protein ligase Mdm2 (Homo sapiens) (Q00987 whole entry, looked up): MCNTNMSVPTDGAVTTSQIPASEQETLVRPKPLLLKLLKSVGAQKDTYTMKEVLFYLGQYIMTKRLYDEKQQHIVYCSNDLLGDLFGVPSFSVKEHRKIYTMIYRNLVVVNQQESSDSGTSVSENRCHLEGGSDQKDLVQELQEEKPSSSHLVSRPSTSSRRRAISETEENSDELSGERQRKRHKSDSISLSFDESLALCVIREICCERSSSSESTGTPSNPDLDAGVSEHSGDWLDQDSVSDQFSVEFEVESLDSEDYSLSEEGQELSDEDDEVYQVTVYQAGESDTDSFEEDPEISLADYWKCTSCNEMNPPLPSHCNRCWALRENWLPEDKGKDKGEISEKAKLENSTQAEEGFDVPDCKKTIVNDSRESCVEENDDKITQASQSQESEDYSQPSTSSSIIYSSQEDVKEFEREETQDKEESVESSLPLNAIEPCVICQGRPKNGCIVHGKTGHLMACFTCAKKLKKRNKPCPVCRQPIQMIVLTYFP
`CCN(C(=O)COC(=O)CCOc1cccc(C)c1)c1c(N)n(Cc2ccccc2)c(=O)[nH]c1=O` was tested, and the inhibition was -15.7% (inactive).
`N#Cc1cccc(CSc2nnc(CCCO)n2-c2ccccc2)c1` was tested, and the inhibition was 7% (inactive).
For `CC1(C)CC(=O)C=C(NCc2ccncc2)C1`, the inhibition was 27.3% (inactive).
In the case of `COc1ccccc1C(=O)NC(=S)Nc1ccccc1N1CCCCC1`, the inhibition is reported as 30% (inactive).
With `O=C(NC(Nc1nc2ccc([N+](=O)[O-])cc2s1)(C(F)(F)F)C(F)(F)F)c1ccccc1` the inhibition was 99.3% (active).
For `COc1cc(SC)ccc1C(=O)Nc1cc(C)ccn1`, the inhibition was -133% (inactive).
`CCC1CO/C(=C(\C(=C(Cl)Cl)N2CCOCC2)[N+](=O)[O-])N1` (centres undefined) was tested, and the inhibition was 4.94% (inactive).
`CC(=O)N1CCN(CC(=O)Nc2ccc(SC(F)F)cc2)CC1` was tested, and the inhibition was -2.95% (inactive).
With `Cc1cc(C)cc(NC(=O)C(c2ccccc2)N2CCN(CC(=O)N3CCCC3)CC2)c1` (centres undefined) the inhibition was 24% (inactive).
For `O=C(CSc1ccc(-c2ccc(Br)cc2)nn1)NCC1CCCO1` (centres undefined), the inhibition was -18.5% (inactive).
`CN1C(=O)/C(=C/c2ccco2)SC1=Nc1cccc(C(=O)O)c1` was tested, and the inhibition was -14.1% (inactive).
For `COc1cc([N+](=O)[O-])ccc1NC(=O)COC(=O)CCOc1ccc(C)cc1`, the inhibition was 57.2% (active).
With `Cn1c(=O)[nH]c(=O)c2c1nc(NCCCn1ccnc1)n2Cc1cccc(Br)c1` the inhibition was 34.5% (inactive).
With `C/C(=N\N(C)C)c1ccc(OCCOc2ccc([N+](=O)[O-])cc2)cc1` the inhibition was -8.83% (inactive).
`COc1ccc(CNC(=O)C[C@H]2C[C@H](C(=O)N3CCOCC3)[C@@]3(C)c4[nH]c5cc(CCC(=O)N(C)C)ccc5c4CCN3C2=O)cc1OC` was tested, and the inhibition was 49.5% (inactive).
In the case of `COc1cccc(CNC(=O)Cc2csc(Nc3nc(=S)[nH]c4ccccc34)n2)c1`, the inhibition is reported as 60.5% (active).
In the case of `COc1ccc(-c2c(-c3ccc(OC)cc3O)nc(C)nc2C(F)(F)F)cc1`, the inhibition is reported as 8.07% (inactive).
For `CC1(C)CC(N2CCN(C(c3ccccc3)c3ccccc3)CC2)=CC(=[N+]2CCCCC2)C1`, the inhibition was 90.1% (active).
With `C=C(C)C(=O)O[C@H]1C/C(C)=C\C(=O)/C=C(\C)[C@H](O)[C@@H]2OC(=O)C(=C)[C@@H]21` the inhibition was 95.4% (active).
In the case of `C[C@@]12C(=O)N(c3cccc(Br)c3)C(=O)N1[C@H](c1ccc(Cl)cc1)[C@@H]1C(=O)N(C3CCCCC3)C(=O)[C@@H]12`, the inhibition is reported as 49.2% (inactive).
In the case of `COc1cccc2sc(NNC(=O)c3nc4ccccc4s3)nc12`, the inhibition is reported as 59.4% (active).
In the case of `COc1ccccc1-c1sc2ccccc2c1C#CC1(O)CCCCC1`, the inhibition is reported as 12% (inactive).
For `O=C(OCC(=O)N1CCCCCC1)c1ccc(Cl)nc1`, the inhibition was 0.359% (inactive).
For `Cc1nnc2n1N=C(c1ccccc1)CS2`, the inhibition was 17.5% (inactive).
